Screening results deposited in PubChem BioAssay by National Center for Advancing Translational Sciences (NCATS).
Rows were chosen to be rich in hits. Some 3.6% of all compounds tested hit in one or more screens of this group.
D1 antagonist = antagonists of human D1 dopamine receptor. activity change, negative = inhibition, % at 10 µM. AID 504652. P21728. 360,000 compounds, 3.2% hits. HEK293 TREx D1 cells, calcium flux, dopamine EC80; stronger effect = lower value; in the data active = activity change below about -30%; also: % is scaled to controls: 0 for no effect and ±100 for the full control effect
Target sequence (P21728 whole entry, looked up): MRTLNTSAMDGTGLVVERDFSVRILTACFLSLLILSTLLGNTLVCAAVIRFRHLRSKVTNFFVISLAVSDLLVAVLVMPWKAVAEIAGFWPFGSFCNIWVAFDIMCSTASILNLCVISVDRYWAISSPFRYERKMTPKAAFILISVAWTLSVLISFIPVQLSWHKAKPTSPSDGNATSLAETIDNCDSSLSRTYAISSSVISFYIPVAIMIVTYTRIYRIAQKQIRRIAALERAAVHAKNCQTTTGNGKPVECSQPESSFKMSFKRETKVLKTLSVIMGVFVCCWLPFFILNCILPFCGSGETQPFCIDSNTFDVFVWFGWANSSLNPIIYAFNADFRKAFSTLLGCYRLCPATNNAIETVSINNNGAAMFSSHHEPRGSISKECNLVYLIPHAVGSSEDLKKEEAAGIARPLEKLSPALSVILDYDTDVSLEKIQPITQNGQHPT
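Tetracycline-induced HEK293 T-REx cells with force-coupled D1 receptor were loaded with a no-wash calcium dye. Compound was added after a 10 s baseline and read kinetically for 180 s; EC80 dopamine was then added and calcium flux followed another 180 s.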
TRHR enhancer = allosteric enhancers of human TRH receptor. TRHR cells, fluo-8 calcium fluorescence, EC20 TRH enhancement. 360,000 compounds, 0.66% hits. AID 493056. enhancement, % at 2 µM. P34981; in the data active = enhancement above about 30%; also: 0% is about no effect
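Enhancer read-out: after compound pinning and an initial kinetic agonist-mode read, an EC20 of TRH (10 nM final) was injected and fluo-8 calcium signal (Ex 480/Em 530) followed at 1 s/cycle for 100 cycles in TRHR-expressing cells.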
D1 agonist = activates the human D1 dopamine receptor | AID 504660 | HEK293 T-REx D1 cells, calcium flux, agonist mode | activation, % at 2 µM | 360,000 compounds, 1% hits; also: 0% is about no effect
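Agonism was scored from calcium flux recorded over 180 s (1 read/s) after pintool compound addition, following a 10-cycle baseline. Cells were inducible force-coupled HEK293 TREx D1, plated overnight at 30 C and loaded with no-wash calcium dye.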
D1 potentiator = human D1 dopamine receptor positive modulation | P21728 | HEK293 TREx D1 cells, calcium flux, dopamine EC20 potentiation | potentiation, % at 10 µM | 360,000 compounds, 0.036% hits; in the data active = potentiation above about 30%; also: 0% is about no effect
LDHA inh = LDHA (human) enzyme inhibition. P00338. purified LDHA, NADH/diaphorase-resazurin fluorescence; stronger effect = lower value. activity change, % (values are at about 110 or 230 µM). 480,000 compounds, 0.15% hits. AID 1347041; in the data active = activity change below about -30%;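 also: plate controls were DMSO wells for no effect and wells without enzyme for full effect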
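Resorufin fluorescence (ex540/em590), read at 0 and 20 min after diaphorase/resazurin addition, reports the NADH left after a 5 min room-temperature reaction of 2 nM human LDH5 with 0.06 mM NADH and 0.2 mM pyruvate.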
TRHR agonist = agonists of human TRH receptor; P34981; TRHR cells, calcium flux fluo-8, FDSS agonist mode; activation, % at 2 µM; 360,000 compounds, 0.18% hits; AID 493084; also: 0% is about no effect
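Read-out: compound-evoked intracellular calcium rise in TRHR cells, fluo-8 dye, kinetic FDSS fluorescence at 1 s/cycle following a 10-cycle baseline. Cells cultured overnight before dye loading (30 min–1.5 h, RT).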
An asterisk follows results filed as active; ! = not active in a repeat. Rule as the data show it, unless noted: active = activation above about 30%; inactive = the rest.

What do the screens show for `CCN(CC)CC1CCN(C(=O)/C=C/c2ccc(C#N)cc2)CC1`?
LDHA inh: 1.6

What do the screens show for `COC(=O)c1ccc2nc(-c3ccc(C)cc3)c(Cc3cccc(F)c3)n2c1`?
LDHA inh: -0.3

How did COc1ccc2sc(N(Cc3cccnc3)C(=O)CCc3ccccc3)nc2c1 do in these assays?
TRHR enhancer: 11.7; D1 agonist: 33.6*; D1 potentiator: -1.6; LDHA inh: 1.4; TRHR agonist: -0.7

Results for CCC(Oc1ccccc1F)C(=O)NCc1csc(-c2ccc(C)cc2)n1 (stereo unspecified) ?
LDHA inh: -0.1

How did COc1cccc(NC(=O)c2cc3c(s2)-c2ccc(Cl)cc2S(=O)(=O)C3)c1 do in these assays?
LDHA inh: -19.0

What do the screens show for `O=C(CCCN1Cc2ccccc2C1)c1ccc(F)cc1`?
D1 antagonist: -71.2*; TRHR enhancer: -4.3; D1 agonist: 8.8; D1 potentiator: -11.5; LDHA inh: -3.5; TRHR agonist: -0.3

How did CCOc1ccc2c(c1)cc(C(=O)Nc1ccc(F)cc1F)n2C do in these assays?
LDHA inh: 3.0

What do the screens show for `CN(C)c1ccccc1NC(=O)c1cncc(Br)c1`?
LDHA inh: -1.0

How did CS(=O)(=O)Cc1cccc(C(=O)Nc2ccc(F)cc2F)c1 do in these assays?
LDHA inh: 0.6

Results for Cc1cc(NC(=O)c2ccc3c(c2)OCCO3)ccc1NC(=O)c1cc2ccccc2o1 ?
D1 antagonist: 3.5; TRHR enhancer: -0.3; D1 agonist: 3.2; D1 potentiator: 6.2; LDHA inh: -7.6; TRHR agonist: 0.0

How did COc1ccccc1CN1C[C@@H]2C[C@@H](c3cccc(C)n3)N3CCC[C@@]23C1=O do in these assays?
D1 antagonist: -5.9; TRHR enhancer: 17.1; D1 agonist: 2.0; D1 potentiator: -3.5; LDHA inh: -4.8; TRHR agonist: -0.9

What do the screens show for `CC(C)(C)c1cc[n+](-c2[nH]c(=O)sc2/C=N/NC([S-])=Nc2ccccc2)cc1`?
D1 antagonist: 4.3; TRHR enhancer: 0.9; D1 agonist: 90.5*; D1 potentiator: -1.9; LDHA inh: -2.9; TRHR agonist: 18.1

Results for O=c1c2cc3c(cc2n(Cc2cccc(Cl)c2)c(=O)n1Cc1nc(-c2ccccc2)no1)OCO3 ?
D1 antagonist: -51.8*; TRHR enhancer: -3.8; D1 agonist: 2.8; D1 potentiator: -2.6; LDHA inh: -1.9; TRHR agonist: 0.8

Results for CC(=O)Nc1ccc(/C=N/Nc2nc3ccccc3[nH]2)cc1 ?
D1 antagonist: 12.4; TRHR enhancer: 5.8; D1 agonist: 5.3; D1 potentiator: 2.9; LDHA inh: -1.7; TRHR agonist: -0.2

Results for COCCCNC(=O)c1cc(-c2cccc(C)c2)nc2ccccc12 ?
LDHA inh: -6.3

What do the screens show for `CCOC(=O)N1CCC(Nc2ncnc3c2cnn3-c2ccc(C)cc2C)CC1`?
D1 antagonist: -31.1*; TRHR enhancer: 29.8; D1 agonist: 0.8; D1 potentiator: -3.9; LDHA inh: -4.1; TRHR agonist: -0.3

How did O=C(COC(=O)CCOc1ccccc1)Nc1ncc(Cl)cc1Cl do in these assays?
D1 antagonist: -60.0*; TRHR enhancer: 0.7; D1 agonist: 0.3; D1 potentiator: 2.6; LDHA inh: -3.2; TRHR agonist: -0.1

How did COc1ccc(CNc2nc3ccccc3nc2NS(=O)(=O)c2cccc(C)c2)cc1 do in these assays?
LDHA inh: -0.4

How did O=C(NC1CC1)c1cc2c(s1)-c1ccccc1OC2 do in these assays?
D1 antagonist: -46.3*; TRHR enhancer: 2.3; D1 agonist: 0.0; D1 potentiator: -10.3; LDHA inh: -3.6; TRHR agonist: 0.0

How did COc1cccc(OCCn2cc(C(C)=O)c3ccccc32)c1 do in these assays?
D1 antagonist: -31.8*; TRHR enhancer: -9.0; D1 agonist: 23.0; D1 potentiator: -1.3; LDHA inh: -3.9; TRHR agonist: -0.1

What do the screens show for `COc1cc(/C=C2/CC/C(=C/c3ccc(O)c(OC)c3)C2=O)ccc1O`?
D1 antagonist: -8.1; TRHR enhancer: -5.2; D1 agonist: 78.3*; D1 potentiator: 10.8; LDHA inh: -7.4; TRHR agonist: 0.0

What do the screens show for `CCCC(=O)N(c1ccc2oc(C)c(C(C)=O)c2c1)S(=O)(=O)c1ccc(C)cc1`?
D1 antagonist: 2.8; TRHR enhancer: 0.4; D1 agonist: 1.3; D1 potentiator: -5.2; LDHA inh: 1.5; TRHR agonist: -0.3

What do the screens show for `CCc1cccc(OCC(=O)Nc2ccc(C)c(S(=O)(=O)N3CCCCCC3)c2)c1`?
D1 antagonist: -17.4; TRHR enhancer: -15.9; D1 agonist: 33.4*; D1 potentiator: 2.7; LDHA inh: -0.1; TRHR agonist: 3.2

What do the screens show for `COc1ccc(C2(c3ccc(OC)cc3)NC(=O)N(CC(=O)Nc3ccccc3C(F)(F)F)C2=O)cc1`?
D1 antagonist: 7.2; TRHR enhancer: -12.5; D1 agonist: 1.8; D1 potentiator: -9.2; LDHA inh: 3.1; TRHR agonist: 1.2

Results for Cc1c(CC(=O)N2CCOCC2)c(=O)oc2cc(O)ccc12 ?
LDHA inh: 7.3

How did CC(=O)c1ccc(OCCCC(=O)Nc2ccc(C)c(S(=O)(=O)N3CCCCC3)c2)cc1 do in these assays?
D1 antagonist: -35.5*; TRHR enhancer: 4.1; D1 agonist: 19.7; D1 potentiator: -5.4; LDHA inh: 0.1; TRHR agonist: 1.8

Results for COc1ccc(S(=O)(=O)N2CCCC(C(=O)NCCC(C)C)C2)cc1 (stereo unspecified) ?
D1 antagonist: -30.3*; TRHR enhancer: 3.0; D1 agonist: 5.0; D1 potentiator: -8.2; LDHA inh: -6.7; TRHR agonist: -0.7

What do the screens show for `CC(NC(=O)CCC1CCCCC1)c1ccccn1` (stereo unspecified)?
LDHA inh: 2.2

Results for Cn1nc(C(=O)N2CCCCCC2)c2c1-c1ccsc1CC2 ?
LDHA inh: 52.7

How did CCCn1nc(C(=O)Nc2nc(-c3ccc(OC)cc3)cs2)c2ccccc2c1=O do in these assays?
LDHA inh: -4.8

What do the screens show for `CCC1(c2ccc(F)cc2)NC(=O)N(CC(=O)N(CCC#N)c2ccccc2)C1=O` (stereo unspecified)?
D1 antagonist: 12.6; TRHR enhancer: 31.2*; D1 agonist: 11.9; D1 potentiator: -3.5; LDHA inh: -2.5; TRHR agonist: 0.0

What do the screens show for `CCc1cccc(NC(=O)Nc2csc3c2CCCC3)c1`?
D1 antagonist: -30.4*; TRHR enhancer: 13.7; D1 agonist: 14.6; D1 potentiator: -4.2; LDHA inh: 0.9; TRHR agonist: 0.0
